# From PubChem BioAssay
# Shown are actives, neighbours in structure and some others; about 21% of the full set was active somewhere.
# ClpP mod – qHTS Assay for Activators of ClpP. purified B. subtilis ClpP, FRET peptide cleavage, 20 min. Potency, µM (series often up to 57.5 µM), for inactives: top-dose activity change, negative = active. hit rate 1.9% among 340,000. AID 651965, 2013; active = well fitted falling curve with a large enough effect; inconclusive = small, poorly fitted or top-dose-only effect; inactive = no such curve, though single readings can be large or run the other way; also: potency is read from the fitted curve at half-maximal effect; the source files actives as falling curves though it sought activators and does not explain the sign; nearly all actives have a fitted effect of over 65% in size
# Target sequence (P80244 whole entry, looked up): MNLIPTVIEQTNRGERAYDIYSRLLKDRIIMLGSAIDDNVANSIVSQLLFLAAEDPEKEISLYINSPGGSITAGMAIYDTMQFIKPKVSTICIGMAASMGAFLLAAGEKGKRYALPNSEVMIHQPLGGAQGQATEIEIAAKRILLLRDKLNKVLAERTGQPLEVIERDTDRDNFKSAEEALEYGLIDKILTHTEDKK
#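 FRET quenching reversal measured ClpP activation: 10 microg/mL B. subtilis ClpP at pH 8 with the FRET-FV decapeptide, read at 430 nm after 320 nm excitation. The 20-min minus 0-min signal was scaled between DMSO/no-enzyme wells and ADEP (5.8 microM final).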
# IL1B secr inh – qHTS for Inhibitors of Inflammasome Signaling: IL-1-beta AlphaLISA Primary Screen. THP-1 LPS/ATP IL-1B secretion, AlphaLISA, 16 h; active compounds read low. activity change, % at 57.5 µM. hit rate 4.7% among 360,000; in the data active = activity change below about -50%; inconclusive = mostly about -30% to -49%; also: % is scaled to controls: 0 for no effect and ±100 for the full control effect
#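 Secreted IL-1B measured by AlphaLISA bead assay after 16 h compound exposure of THP-1 cells; compounds (final up to 57.5 uM) added 1 h before LPS (250 ng/mL) and ATP (1.25 mM) stimulation; lower signal means less secretion.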
# DT40 TDP1 CPT – qHTS for Inhibitors of human tyrosyl-DNA phosphodiesterase 1 (TDP1): qHTS in cells in presence of CPT | chicken DT40 Tdp1-/-;hTDP1 cells + 20 nM CPT, ATP luminescence, 48 h | hit rate 12% among 420,000 | Potency, µM (series often up to 46.2 µM), for the others: at the highest dose activity change, negative = growth inhibition, actives largely listed as inhibitors; also: potency is read from the fitted curve at half-maximal effect; % is scaled to controls: 0 for no effect and ±100 for the full control effect; nearly all actives have a fitted effect of over 55% in size
#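 Chicken DT40 Tdp1-/- cells stably complemented with human TDP1 were seeded at 400 cells/well in medium containing 20 nM camptothecin, exposed to pin-transferred compounds, and grown at 37 °C for at least 48 hr. Viability was read as ATP luminescence.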
# DT40 TDP1 no CPT – qHTS for Inhibitors of human tyrosyl-DNA phosphodiesterase 1 (TDP1): qHTS in cells in absence of CPT. hit rate 15% among 420,000. DT40 Tdp1-/- hTDP1 cells, no CPT, ATP luminescence, 48 h. Potency, µM (top dose mostly 46.2 µM), without a hit: at the highest dose activity change, negative = growth inhibition, usual class: inhibitors; also: potency is read from the fitted curve at half-maximal effect; % is scaled to controls: 0 for no effect and ±100 for the full control effect; nearly all actives have a fitted effect of over 55% in size
#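 DT40 Tdp1-/-;hTDP1 cells, no CPT (DMSO vehicle only), 400 cells/well; compounds pin-transferred; ≥48 hr, 37 °C; CellTiter-Glo 30 min RT dark, luminescence read.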
# D3 antag – qHTS of D3 Dopamine Receptor Antagonist: qHTS. AID 652054, 2013. max response, negative = inhibition, %. D3R cells, DiscoveRx beta-arrestin luminescence, antagonist mode; active compounds read low. hit rate 2.5% among 360,000; in the data active = max response below about -50%; inconclusive = no clear call, values can overlap the other calls; also: % is scaled to controls: 0 for no effect and ±100 for the full control effect
# Target sequence (P35462 whole entry, looked up): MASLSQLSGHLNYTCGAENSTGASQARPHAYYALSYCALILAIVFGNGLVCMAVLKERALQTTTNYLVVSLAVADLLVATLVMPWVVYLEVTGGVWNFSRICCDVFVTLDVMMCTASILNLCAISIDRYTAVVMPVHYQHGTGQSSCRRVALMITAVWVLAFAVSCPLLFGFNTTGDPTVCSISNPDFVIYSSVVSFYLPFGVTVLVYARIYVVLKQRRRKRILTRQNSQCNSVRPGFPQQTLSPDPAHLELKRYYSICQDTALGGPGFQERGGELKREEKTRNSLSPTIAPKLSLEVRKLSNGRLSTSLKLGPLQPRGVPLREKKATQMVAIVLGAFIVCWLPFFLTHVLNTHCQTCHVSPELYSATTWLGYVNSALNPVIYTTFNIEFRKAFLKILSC
#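 Cells plated overnight at 1500 cells/well, then exposed to library compounds with dopamine controls for 90 minutes at 37 degrees C. DiscoveRx reagent added for 30–60 minutes at room temperature; luminescence read, quantitative HTS format.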
# DRD3 agonist – qHTS of D3 Dopamine Receptor Agonist: qHTS; hit rate 0.58% among 410,000; D3R DiscoveRx beta-arrestin cells, luminescence, 90 min; max activation, %; AID 652048, 2013; in the data active = max activation above about 30%; also: 0% is about no effect
#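 Cells at 1500/well, incubated overnight, then treated with pinned compounds (dopamine as control) for 90 min at 37 degrees C. DiscoveRx reagent added for 30 - 60 minutes at room temperature; luminescence read.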
# * marks the source's active call; other numbers are inactive results; ? = inconclusive; . = not tested or not shown; [ ] = another dose, or the depositor's remark. Unless noted, calls follow the shape of the dose curve; as a rule, active = well fitted inhibition curve with a large enough effect; inconclusive = small, poorly fitted or top-dose-only effect; inactive = flat fitted curve, though single readings scatter.
SMILES,ClpP mod,IL1B secr inh,DT40 TDP1 CPT,DT40 TDP1 no CPT,D3 antag,DRD3 agonist
CC(NC(=O)C12CC3CC(CC(O)(C3)C1)C2)c1ccc(Cl)cc1Cl (configuration not stated),.,11.3,-17.7%,-26.9%,3.5,0.3
CCN(Cc1ccccc1)S(=O)(=O)c1ccc(F)c(C(=O)Nc2ccc(C(C)C)cc2)c1,-0.2%,.,14.6µM*,18.4µM*,.,-2.0
COc1ccc2c(c1)-c1nc(-n3ncc(C(=O)NCc4cccc(C)n4)c3C3CC3)ncc1CC2,.,.,0.8%[9.04 µM],-16.0%,.,.
CCN1C(=NCCc2c[nH]c3ccccc23)N[C@@H](c2ccccc2)[C@H](C(=O)OC)[C@H]1C,-4.9%,13.9,9.2µM*,18.4µM*,0.0,-37.8
COc1cc(Cl)c(C)cc1NC(=O)c1cc(S(=O)(=O)N2CCCC2)ccc1F,?,.,5.9%,4.9%,.,1.5
CCCCCC(=O)N1C[C@H](n2cc(-c3ccc(F)cc3)nn2)[C@@H](O)C[C@@H]1c1ccc(Cl)cc1,0.4%,?,?,25.9µM*,-25.0,1.8
Cc1c(C(=O)O)[nH]c2c1C(=O)CC(c1ccccc1)C2 (configuration not stated),-4.6%,-7.9,-14.6%,-16.4%,0.0,1.4
NC1=NC(=O)/C(=C\c2ccc(-c3ccc(Cl)cc3)o2)S1,-2.9%,55.4,?,18.4µM*,36.4,-2.6
C/C(=N\Nc1cc(N2CCOCC2)ncn1)c1ccc(O)cc1,-0.2%,-95.1*,8.2µM*,?,0.4,2.5
COc1ccc(NC(=O)C(CC(=O)O)Cc2ccc(Cl)cc2)cc1 (configuration not stated),0.3%,68.5,-2.3%,15.3%,6.5,1.2
COCCNC(=O)c1ccc2c(c1)NC(=O)CS2,-0.8%,30.7,-0.3%,-19.0%,-25.0,6.0
CCC(NC(=O)Nc1cc(OC)ccc1OC)c1c(-n2cccc2)sc2c1CCN(CC)C2 (configuration not stated),-3.7%,.,?,23.1µM*,.,-14.5
CCOC(=O)c1c(C)[nH]c(C(=O)OCC(=O)Nc2sc(C(=O)N(C)C)c(C)c2C(=O)OCC)c1C,0.2%,-51.3*,?,23.1µM*,66.2,0.0
C/C(=N\Nc1nccnc1Cl)c1ccc(O)c(C)c1,.,14.1,12.2%,-1.3%,10.2,4.2
CCCCNC(=O)C[C@@H]1C[C@@]2(C(=O)OCC)CCCC=C2N(CCC2=CCCCC2)C1=O,2.0%,-2.2,8.2µM*,8.2µM*,7.6,-2.4
COCCOC(=O)c1[nH]c2c(c1C)C(=O)CC(c1ccc(N(C)C)cc1)C2 (configuration not stated),0.8%,-12.3,-27.6%,?,-21.3,-3.6
C(=N\Nc1nc2ccccc2[nH]1)/c1ccc2c(c1)OCCO2,-19.9%,40.8,?,?,3.1,-1.8
CC1=C(C)C(C)=C(C#N)C(=C(C#N)C#N)N1,.,.,8.4%,-4.1%,-9.5,-5.6
CNc1c(N)c(=O)oc2ccccc12,.,11.1,-5.5%,-15.4%,-23.5,-13.0
CCCCOCCCNC(=O)C[C@@H]1C[C@@]2(C(=O)OC)CCCCC=C2N(Cc2ccco2)C1=O,-1.5%,4.4,?,16.4µM*,-11.7,-0.7
O=C(NC(=O)c1ccccc1O)c1ccc2c(c1)CCO2,.,19.0,-24.7%,20.6µM*,-11.8,-3.0
Cc1ccc(-c2noc(-c3ccccc3NC(=O)C3CC(=O)N(c4ccc(C)cc4)C3)n2)cc1 (configuration not stated),-13.0%,.,-13.7%,-17.6%,.,-10.4
c1nc2sc3c(c2c2nnnn12)CCC3,14.1µM*,-2.2,-6.0%,-4.8%,8.5,0.8
COc1cccc(/C=N/NC(=O)CCCC(=O)Nc2ccc(Br)cc2)c1,-1.2%,4.4,20.6µM*,20.6µM*,3.0,1.1
CCN(C(=O)CSc1nnc(C)c(=O)[nH]1)c1cccc2ccccc12,0.7%,21.1,9.3%,25.9%,12.0,-1.2
SMILES,ClpP mod,IL1B secr inh,DT40 TDP1 CPT,DT40 TDP1 no CPT,D3 antag,DRD3 agonist
N#C/C(N=Nc1ccccc1O)=N\Nc1ccccc1O,0.3%,?,20.6µM*,23.1µM*,-2.1,10.8
O=C(NCCC1CCCCN1S(=O)(=O)c1ccccc1)C(=O)NCc1ccccc1 (configuration not stated),-3.4%,-0.5,?,?,-2.4,-4.8
O=C(Nc1cc(C(F)(F)F)ccc1-n1cncn1)c1ccc(F)cc1Cl,-5.2%,0.0,?,?,16.3,-14.0
COc1ccc(S(=O)(=O)NCC(=O)Nc2ccc3c(c2)OCCO3)cc1OC,.,18.7,1.9%,-15.1%,-50.2*,-3.0
COc1ccc(CN2CCN(Cc3ccc(C)cc3)C(CCO)C2)cc1OC (configuration not stated),0.2%,23.0,?,-10.5%,-17.8,-14.7
c1ccc(-c2cc(N3CCOCC3)nc3ccccc23)cc1,28.2µM*,-3.5,?,?,-3.1,-8.1
N#C/C(=C\c1ccccc1)C(=O)Nc1cccnc1,1.0%,12.5,0.7%,6.5%,-28.4,-3.8
CC(CN1CCc2nnc(CNC(=O)c3cccc(F)c3)n2CC1)c1ccccc1 (configuration not stated),.,.,-3.4%[9.04 µM],?,.,.
Cc1ccc(S(=O)(=O)N(C)C)cc1NC(=O)CCCNC(=O)c1ccc(Cl)cc1,.,-5.8,4.2%,-2.6%,9.8,-0.3
Cc1ccc(CN2CCN(Cc3ccc4c(c3)OCCO4)CC2CCO)cc1 (configuration not stated),0.9%,-1.0,-24.8%,?,-55.1*,-20.0
O=C(c1ccccc1)c1ccc2nc(N3CCN(C(=O)c4ccco4)CC3)c3nncn3c2c1,-4.8%,-19.9,23.1µM*,13µM*,-12.8,1.4
O=C(CCN1C(=O)S/C(=C\c2ccc(F)cc2)C1=O)Nc1ccc(O)cc1C(=O)O,-2.2%,-6.8,6.8%,-7.4%,-0.2,-5.6
CN(C)C(=O)CCc1ccc2c3c([nH]c2c1)[C@]1(CCC2CCCC2)[C@@H](C(=O)N2CCOCC2)C[C@H](CC(=O)NCCc2ccccn2)C(=O)N1CC3,-2.0%,-5.1,-5.7%,2.8%,23.6,16.9
Cn1c(=O)c2cc(NC(=S)NC3CC3)ccc2n1Cc1cccc(C(F)(F)F)c1,4.8%,33.9,-22.7%,?,11.2,2.8
